HCV inh – HCV inhibition | Potency, µM (highest dose often 41.8 µM), hits mostly inhibitors | Huh7.5.1 HCVcc-Cre infection, luciferase reporter, 44 h | hit rate 3.4% among 340,000 | AID 651820; active = well fitted inhibition curve with a large enough effect; inconclusive = small, poorly fitted or top-dose-only effect, or another doubt; inactive = no such curve, though single readings can be large or run the other way
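Antiviral activity was scored by luciferase reporter output from cells infected with HCVcc-Cre (~0.5 moi) in presence of compound, 44 h infection period, cells seeded 1,000/well 4 h prior.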
MARV entry inh – inhibitors of Marburg virus binding or cell entry. Marburg virus pseudotyped entry inhibition, cell reporter. Potency, µM (series often up to 37.8 µM), usual class: inhibitors. hit rate 1.8% among 300,000; calls by dose curve; tested in HEK293 cells
HCMV inh – blocks human cytomegalovirus replication. activity change, negative = inhibition, % at 57.5 µM. hit rate 4.5% among 410,000. HFF cells, HCMV-luciferase reporter, 72 h; active compounds read low. AID 1259415; in the data active = activity change below about -60%; inconclusive = no clear call, values can overlap the other calls; inactive = above about -39%
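Two compound doses tested in HFFs infected with HCMV-luciferase, MOI 1 PFU/cell, 72 h at 37C. Lysate luminescence read with OneGlo; data normalized against buffer-only and 10uM Salinomycin inhibitor controls.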
Lassa entry inh – inhibitors of Lassa virus binding or cell entry | Lassa virus pseudotype entry inhibition, cell reporter | Potency, µM (titrated, usually from 37.9 µM), hits mostly inhibitors | hit rate 1.2% among 300,000; calls by dose curve; tested in HEK293 cells; note: nearly all actives have a fitted effect of over 50% in size
FMDV antiviral – blocks foot and mouth disease virus. FMDV antiviral cell-based qHTS. Potency, µM (doses to about 57.9 µM), most hits filed as inhibitors. hit rate 1.2% among 410,000; calls by dose curve; tested in HEK293T cells; note: read-out not given here; nearly all actives have a fitted effect of over 45% in size
Numbers stand for hits; i = inactive; ? = inconclusive; nt = no result shown; + = active, no number; [ ] = another dose, or the depositor's remark. Sampled rows, rich in hits. Any-hit rate of the full collection: about 7.9%.

SMILES | HCV inh | MARV entry inh | HCMV inh | Lassa entry inh | FMDV antiviral
Cc1cc(C)c2c(CC(=O)Nc3c(C(=O)c4ccc(F)cc4)oc4ccccc34)coc2c1 | nt | i | i | i | i
CCNC(=O)Cc1c(OC)ccc2cc(Br)ccc12 | i | nt | i | nt | i
COc1cc2c(cc1OC)CN(Cc1ccc(C)s1)CC2 | i | i | -95 | i | i
Cc1c(C(=O)Nc2ccc(F)c(F)c2)oc2ccc(S(=O)(=O)N3CCC4(CC3)OCCO4)cc12 | nt | nt | i | i | i
O=C(CN1CCN(Cc2ccc(Cl)cc2)C1=O)NCCCN1CCOCC1 | i | nt | i | nt | i
O=C(NCC1CC1)c1nnc2n1CCN(C(=O)c1cccc3c1OCCO3)C2 | nt | nt | i | nt | nt
CCN(CC)c1ccc(S(=O)(=O)N2CCOCC2)cc1NC(=O)Cn1nc(C)c([N+](=O)[O-])c1C | i | nt | i | nt | i
COc1cc(OC)nc(-n2ncc(Br)c(Br)c2=O)n1 | 4µM | 1.6µM | -105 | 1.3µM | 10µM
Cc1ccc(CS(=O)(=O)Cc2ccc(C(=O)NCc3cccs3)o2)cc1 | i | ? | -89 | ? | i
CCOC(=O)CSC1=NC(=O)/C(=C\c2ccc(Cl)cc2)S1 | ? | i | -94.1 | i | 17.8µM
CC[C@@]1(c2ccccc2OC)ON(c2ccccc2C(F)(F)F)C1=O | ? | nt | ? | nt | 32µM
COc1ccc(NC(=O)Cc2ccc(Cl)cc2)cc1S(=O)(=O)N1CCCCC1 | 14µM | nt | ? | nt | i
COc1ccc(OC)c(-c2ccnc(-n3ncc(C(=O)N4CCN(CCO)CC4)c3C3CC3)n2)c1 | nt | nt | nt | nt | i
COc1ccccc1NS(=O)(=O)c1ccc(-c2cc(C)no2)s1 | i | nt | i | nt | i
S=c1[nH]c2ccc3ccccc3c2[nH]1 | i | i | i | ? | i
CC1=C(C(=O)OCc2ccc3c(c2)OCO3)C(c2ccccc2OCc2ccccc2)NC(=O)N1 (stereo not drawn) | 10µM | ? | i | i | nt
COc1cc(C(C)=O)ccc1OCC(O)CN1CCN(c2cc(C)cc(C)c2)CC1 (stereo not drawn) | 12.6µM | nt | i | nt | i
Cc1ccc(C)c(CSc2nnc(C)n3c2cc2sccc23)c1 | nt | nt | i | i | i
COCC(C)n1c(SCC(=O)N2CC(=O)Nc3ccccc32)nc2ccccc2c1=O (stereo not drawn) | i | nt | i | nt | i
COCc1nc2oc3ccc(C)cc3c(=O)c2cc1C(=O)OC | i | ? | -71.3 | ? | i
Oc1c(I)cc(Cl)c2cccnc12 | ? | i | i | i | i
Cc1ccccc1C1CC(=O)Nc2ccc3ccccc3c21 (stereo not drawn) | nt | ? | i | ? | i
COc1ccccc1NC(=O)CSC1=Nc2ccccc2C2=NC(CCC(=O)NCc3ccco3)C(=O)N12 (stereo not drawn) | nt | nt | i | ? | i
Cc1nc2ccc(-c3nc4cc(N)ccc4o3)cc2[nH]1 | 10µM | ? | i | ? | i
Cc1ccc(-c2ccc(CCC(=O)O)n2-c2cccc(C)c2C)cc1 | nt | i | i | ? | i
SMILES | HCV inh | MARV entry inh | HCMV inh | Lassa entry inh | FMDV antiviral
CCN(c1cccc(C)c1)S(=O)(=O)c1ccc(-c2cc(C)no2)s1 | i | nt | -65 | nt | i
Cc1ccc(C)n1C1C(=O)N(Cc2ccc(C(F)(F)F)cc2)c2ccc(F)cc21 (stereo not drawn) | nt | nt | i | nt | nt
O=C(NNC(=O)c1ccccc1C(=O)O)c1ccc(O)cc1 | 13µM | i | i | i | i
COc1ccc(N=C2S/C(=C\c3ccc(Cl)c([N+](=O)[O-])c3)C(=O)N2CCN(C)C)cc1 | ? | nt | i | nt | 28.2µM
Cc1ccc(NS(=O)(=O)c2ccc3c(c2)oc(=O)n3C)cc1F | i | nt | ? | nt | i
Cc1nn(Cc2ccc(Cl)cc2Cl)c(Cl)c1C(=O)NC1CCCc2ccccc21 (stereo not drawn) | i | i | i | i | 20µM
Cc1cc(C)n(CCC(=O)N/N=C/c2ccc(O)cc2O)n1 | ? | 13µM | i | ? | i
CCOC(=O)C1=CNS(=O)(=O)NC1c1ccc2ccccc2c1 (stereo not drawn) | 6.31µM | nt | i | nt | i
CC(C)c1ccc2occ(CC(=O)N(Cc3ccc(F)cc3)C3CCS(=O)(=O)C3)c2c1 (stereo not drawn) | nt | i | -64 | i | i
CCOCCn1ccc2c(OCC(=O)Nc3ccc(OC)c(OC)c3)cccc2c1=O | ? | ? | ? | i | 25.1µM
CCCn1c(NC(=O)C2CCN(S(=O)(=O)c3cccs3)CC2)nc2ccccc21 | 14.1µM | 12.6µM | -62.2 | ? | ?
Cc1nc(SCC(=O)Nc2ccc(S(=O)(=O)N3CCOCC3)cc2)c2c(C)c(C)sc2n1 | 7.08µM | ? | i | 1.12µM | i
Cc1ccc(NS(=O)(=O)c2ccc(N3CCN(c4ccc(O)cc4)CC3)c([N+](=O)[O-])c2)c(C)c1 | ? | 2.8µM | -64 | i | 28µM
Cc1ccc(S(=O)(=O)c2nnn3c2nc(N2CCCCC2)c2ccccc23)cc1 | i | ? | i | i | i
Nc1ccccc1C(=O)/C=C/c1ccc2c(c1)OCO2 | i[8.37 µM] | ? | -71.0 | ? | i
Cc1onc(-c2ccccc2Cl)c1C(=O)c1ccccc1 | i | i | i | i | ?
N=c1n(CCN2CCCCC2)c2ccccc2n1CC(O)c1cccc(Br)c1 (stereo not drawn) | 13µM | 11µM | ? | ? | ?
CC(C)c1ccc(CN(C(=O)c2cccs2)C2CCS(=O)(=O)C2)cc1 (stereo not drawn) | i | i | -69 | ? | ?
COc1ccc2cc(-c3cc(C(=O)O)c4ccccc4n3)ccc2c1 | i | 0.708µM | -60.8 | 0.355µM | 10µM
Cn1c(=O)oc2cc(S(=O)(=O)N3CCCC(C(=O)N4CCN(c5ccccc5F)CC4)C3)ccc21 (stereo not drawn) | nt | i | i | i | 20µM
O=C(NCCS(=O)(=O)N1CCN(c2ccc(F)cc2)CC1)C(c1ccccc1)c1ccccc1 | nt | nt | ? | i | i
O=C1NC[C@H](CCCCN2C[C@H](Cc3ccc(O)cc3)N(CC3CCCCC3)C(=O)C2=O)N(Cc2ccccc2)C1=O | nt | nt | -74.8 | nt | i
CN(Cc1ccc(Cl)cc1)C(=O)c1cc(S(=O)(=O)N2CCOCC2)ccc1N1CCCC1 | i | i | i | i | i
CCOC(=O)COc1cccc2c(=O)n(CC(=O)NCc3ccccc3)ccc12 | i | nt | -70.1 | nt | i
COc1ccc(C(=O)Nc2cc(C)on2)c(OC)c1 | i | nt | i | nt | i
SMILES | HCV inh | MARV entry inh | HCMV inh | Lassa entry inh | FMDV antiviral
Cc1cccc(-c2noc(CN(C(=O)c3c(-c4ccccc4Cl)noc3C)C(C)C)n2)c1 | 10µM | i | i | nt | i
COCCCn1c(=N)c(C(=O)NCc2ccc3c(c2)OCO3)cc2c(=O)n3cccc(C)c3nc21 | i | nt | i | nt | i
O=C(Nc1ccccc1N1CCCCC1)c1cccc([N+](=O)[O-])c1 | ? | ? | i | ? | i
COCCn1ccc2c(OCC(=O)Nc3cccc(C(F)(F)F)c3)cccc2c1=O | nt | nt | i | i | i
O=C(CCS(=O)(=O)c1nc(-c2ccc3c(c2)OCO3)cc(C(F)(F)F)n1)Nc1ccc(F)c(Cl)c1 | nt | i | -100 | i | ?
CC1CCN(C(=O)COC(=O)C23CC4CC(CC(O)(C4)C2)C3)CC1 | i | nt | i | nt | i
O=C(c1nnnn1-c1ccc(Br)cc1)C1CC1 | nt | nt | i | nt | nt

Screening data from PubChem.
